# Test results from PubChem BioAssay AID504333 (National Center for Advancing Translational Sciences (NCATS), 2011).
# Screen size: about 360,000 compounds; about 16,000 (4.4%) were called active. Another 9% or so got no clear call; they are omitted. For the sample, actives were picked, then their nearest neighbours and some compounds at random. A number with no mark means an inactive call. Calls follow the shape of the dose curve; as a rule, active = well fitted inhibition curve with a large enough effect; inconclusive = small, poorly fitted or top-dose-only effect; inactive = no such curve, though single readings can be large or run the other way.
# Molecular target: Bromodomain adjacent to zinc finger domain protein 2B (Homo sapiens) (UniProt Q9UIF8)
# Sequence (Q9UIF8 whole entry, looked up, the tested form may be a part): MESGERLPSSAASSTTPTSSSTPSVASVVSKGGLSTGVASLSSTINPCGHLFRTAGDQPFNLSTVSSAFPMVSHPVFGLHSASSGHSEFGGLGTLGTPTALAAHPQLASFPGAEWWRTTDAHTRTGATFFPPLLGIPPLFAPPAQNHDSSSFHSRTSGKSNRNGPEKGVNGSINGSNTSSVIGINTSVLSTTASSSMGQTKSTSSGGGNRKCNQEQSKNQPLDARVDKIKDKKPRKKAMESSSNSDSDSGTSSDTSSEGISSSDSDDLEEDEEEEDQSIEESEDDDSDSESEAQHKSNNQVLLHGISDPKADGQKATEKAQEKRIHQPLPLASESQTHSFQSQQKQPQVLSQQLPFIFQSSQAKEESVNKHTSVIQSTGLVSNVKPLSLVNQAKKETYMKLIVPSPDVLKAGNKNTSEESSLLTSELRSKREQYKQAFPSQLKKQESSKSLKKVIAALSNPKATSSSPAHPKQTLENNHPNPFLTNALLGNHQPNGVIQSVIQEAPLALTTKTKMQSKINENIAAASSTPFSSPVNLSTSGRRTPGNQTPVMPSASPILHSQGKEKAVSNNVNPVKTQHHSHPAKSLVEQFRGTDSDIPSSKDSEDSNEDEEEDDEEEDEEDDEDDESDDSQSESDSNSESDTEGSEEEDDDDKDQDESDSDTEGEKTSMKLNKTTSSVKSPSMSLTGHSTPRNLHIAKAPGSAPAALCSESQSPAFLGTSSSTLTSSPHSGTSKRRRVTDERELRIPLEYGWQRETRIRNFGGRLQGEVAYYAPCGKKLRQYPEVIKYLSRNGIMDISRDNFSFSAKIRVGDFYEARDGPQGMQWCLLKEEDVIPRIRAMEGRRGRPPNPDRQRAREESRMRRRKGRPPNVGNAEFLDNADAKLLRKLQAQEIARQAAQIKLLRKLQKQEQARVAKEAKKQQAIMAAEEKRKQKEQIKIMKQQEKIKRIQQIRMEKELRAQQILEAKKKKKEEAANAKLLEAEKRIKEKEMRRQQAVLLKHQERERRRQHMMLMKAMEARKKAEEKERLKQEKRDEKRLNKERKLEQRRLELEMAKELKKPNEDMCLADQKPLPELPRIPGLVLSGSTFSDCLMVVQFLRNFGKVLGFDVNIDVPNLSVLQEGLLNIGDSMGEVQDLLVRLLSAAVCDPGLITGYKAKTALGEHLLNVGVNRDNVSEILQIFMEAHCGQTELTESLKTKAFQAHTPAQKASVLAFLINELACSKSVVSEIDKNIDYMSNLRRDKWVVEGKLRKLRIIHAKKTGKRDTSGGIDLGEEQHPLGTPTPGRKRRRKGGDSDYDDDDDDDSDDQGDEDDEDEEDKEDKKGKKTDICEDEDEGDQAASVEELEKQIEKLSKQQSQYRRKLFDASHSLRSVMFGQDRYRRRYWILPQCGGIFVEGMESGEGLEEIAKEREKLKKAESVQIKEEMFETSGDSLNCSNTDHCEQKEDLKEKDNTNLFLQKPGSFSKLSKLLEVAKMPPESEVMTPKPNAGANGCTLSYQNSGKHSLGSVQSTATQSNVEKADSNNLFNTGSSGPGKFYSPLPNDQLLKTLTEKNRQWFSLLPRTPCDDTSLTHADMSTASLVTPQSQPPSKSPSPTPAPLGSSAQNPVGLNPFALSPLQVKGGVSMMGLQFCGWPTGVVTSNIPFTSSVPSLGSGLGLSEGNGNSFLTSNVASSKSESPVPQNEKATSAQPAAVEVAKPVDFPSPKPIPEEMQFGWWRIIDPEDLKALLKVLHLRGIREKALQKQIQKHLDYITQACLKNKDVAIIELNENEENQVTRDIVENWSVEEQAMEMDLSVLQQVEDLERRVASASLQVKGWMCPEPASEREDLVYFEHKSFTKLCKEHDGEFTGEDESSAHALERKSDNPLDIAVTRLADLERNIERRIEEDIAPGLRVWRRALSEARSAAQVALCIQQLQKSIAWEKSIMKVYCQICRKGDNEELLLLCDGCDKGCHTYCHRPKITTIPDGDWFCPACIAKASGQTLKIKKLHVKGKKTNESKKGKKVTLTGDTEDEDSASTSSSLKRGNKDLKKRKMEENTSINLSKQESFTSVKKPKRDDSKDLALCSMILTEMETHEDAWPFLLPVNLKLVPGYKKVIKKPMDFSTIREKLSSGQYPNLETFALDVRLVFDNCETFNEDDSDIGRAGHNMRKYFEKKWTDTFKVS
# Experiment: qHTS Assay for Inhibitors of BAZ2B; also: nearly all actives have a fitted effect of over 60% in size
# Conditions: AlphaScreen BAZ2B-H3K14Ac peptide displacement; series mostly up to 114 µM; activity change, negative = inhibition: at the top concentration
# Outline: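 Inhibition is scored as reduced AlphaScreen emission. The BAZ2B/b-H3(5-23)K14Ac complex (50 nM each) in PBS pH 7.4, 0.01% Tween-20 meets compound (up to 110 uM) for 30 min at RT before bead addition.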
# % is scaled to controls: 0 for no effect and ±100 for the full control effect; potency is read from the fitted curve at half-maximal effect.
Compound,"activity change, negative = inhibition",Potency
Cc1[nH]c2ccc(C(=O)N3CCN(C)CC3)cc2c1C,-22.3%,
CCN(Cc1ccccc1)Cc1c(O)ccc2c(=O)c(-c3ccc(Cl)cc3Cl)coc12,-1.44%,
CC1=C(C(=O)OCc2ccc(C)cc2)C(c2c(Cl)cccc2Cl)CC(=O)N1 (configuration not stated),-0.666%,
O=C(NCCc1ccccc1)c1ccc2c(c1)N(Cc1ccccc1)C(=O)c1ccccc1S2(=O)=O,-9.92%,
C=CCn1c2ccccc2c2nnc(SCc3[nH]c(=O)[nH]c3C(=O)CCCCC(=O)OCC)nc21,,79.4 µM (active)
Cn1cccc1/C=C1\SC(=S)N(NC(=O)c2ccc(Cl)cc2)C1=O,,12.6 µM (active)
CC(=O)NC(Cc1c[nH]c2ccccc12)C(=O)NCCc1ccccc1 (configuration not stated),-4.32%,
Cc1nnc(NCc2ccccc2)c2c1nnn2Cc1ccc(F)cc1,-0.128%,
Cc1cc(O)c(C(c2ccccc2)N2CCN(c3ccccc3F)CC2)c(=O)n1Cc1ccco1 (configuration not stated),-38.4%,
Cc1cc(Nc2cccc(C(F)(F)F)c2)nc2ccc(NC(=O)c3ccc(=O)[nH]c3)cc12,-5%,
CC(C)(c1ccccc1)c1ccc(OCCN)cc1,-0.871%,
CC(C)C(=O)Nc1nc2c(s1)CC(C(C)(C)C)CC2 (configuration not stated),1.19%,
COc1ccc(OC)c(-c2noc(N3CCN(c4cc(Cl)ccc4C)CC3)n2)c1,0.334%,
COc1ccccc1C(c1nnnn1CC1CCCO1)N1CCN(c2ccccc2)CC1 (configuration not stated),,56.2 µM (active)
Cc1ncc(CO)c(/C=N/NC(=O)c2cccc(S(=O)(=O)N3CCCC3)c2)c1O,,28.2 µM (active)
Cc1ccccc1CSc1nnc(-c2cccnc2)n1N,1.75%,
CCOC(=O)COc1cc(OCC(=O)OCC)c2c(=O)cc(-c3ccccc3)oc2c1,3.07%,
CCOCCCNC(=O)c1ccc2nc(CCc3ccccc3)oc2c1,-0.408%,
COc1cc(/C=N/NC(=O)c2ccc(N3CCCC3=O)cc2)ccc1O,-3.64%,
CC(=O)Nc1ccc(Nc2cc(C)nc(Nc3ccc(NC(C)=O)cc3)n2)cc1,,56.2 µM (active)
CN(C(=O)CSc1nnc(NC(=O)Nc2ccccc2)s1)c1ccccc1,-3.45%,
Cc1ccc(N2CCN(c3ccc(C)cc3)C2c2ccccn2)cc1,,50.1 µM (active)
CC(C)CNC(=O)C(=O)Nc1ccc(N(C)C)cc1,2.15%,

Compound,"activity change, negative = inhibition",Potency
CCN(CC)S(=O)(=O)c1ccc2c(c1)nc(CN(C)C(=O)Nc1ccc(Cl)cc1)n2C,-2.28%,
CCCN1CN=C(NS(=O)(=O)c2ccc(NC(C)=O)cc2)NC1,-14%,
COCCNC(=O)CSc1c(C)cnc2c1c(=O)n(C)c(=O)n2C,4.31%,
CCc1ccc(C2C(C(=O)Nc3ccccc3)=C(C)Nc3c(C(=O)Nc4ccc(C)cc4)cnn32)cc1 (configuration not stated),8.98% [at 57.1 µM],
O=S(=O)(NCCc1nnc2ccc(SCc3ccc(Cl)cc3Cl)nn12)c1ccccc1,-33.8%,
CCOc1cccc2sc(N3CCN(C(=O)C4CC4)CC3)nc12,0.784%,
COc1cc(C)cc(CN2CCC(Cc3ccccc3)CC2)c1O,-25.9%,
COc1ccc(CC(=O)Nc2nc(-c3ccc(F)c(F)c3)cs2)cc1OC,-16.6%,
COc1ccccc1-c1nnc(NC(=O)c2cccc(N3C(=O)CCC3=O)c2)o1,,25.1 µM (active)
O=C(NCc1ccc2c(c1)CCN2C(=O)c1ccccc1)c1ccccc1,-10.7%,
O=c1[nH]n(-c2ccc([N+](=O)[O-])cc2)c(=O)c2ccccc12,20.8%,
CCOC(=O)c1ccc(CSc2nnc3cc(C)c4ccccc4n23)cc1,-15.6%,
Cc1cc(C)cc(NC(c2nnc(-c3cccc(F)c3)o2)c2ccc(F)cc2Cl)c1 (configuration not stated),-23.2%,
CCCCN(C)c1nnc(NC(=O)Nc2ccc(Br)c(C)c2)s1,1.07%,
Cc1ccc(C(=O)NC(=S)NCCN2CCOCC2)cc1,-30.4%,
CCOC(=O)N1CCc2c(sc3c2c(=O)n(-c2ccc(CC)cc2)c(=O)n3C)C1,2.66%,
Cc1ccc2oc(=O)c3cnn(CC(=O)N4CCN(c5cccc(Cl)c5)CC4)c3c2c1,2.22%,
CCCNC(=O)C1CCC(Cn2c(=O)c3sccc3n(Cc3ccccc3F)c2=O)CC1 (configuration not stated),-3.32%,
COc1ccc(CCNC(=O)c2ccc(-n3c(C)cc4c3CCCC4)cc2)cc1OC,-8.94%,
COc1ccc2cc(CNc3ccc(OC)c(OC)c3)c(=O)n(CC(=O)Nc3ccccc3F)c2c1,0.402%,
Cc1cc(C)c2sc(NC(=O)c3ccc(S(=O)(=O)N4CCCC4)cc3)nc2c1,0.487%,
O=C(CSc1nc2nccnc2c(=O)n1CCc1c[nH]c2ccccc12)Nc1ccccc1F,3.9%,
CCOc1ccc(CCNC(=O)c2cc3c(=O)n(C)c4ccccc4c3n2C)cc1,-3.88%,

Compound,"activity change, negative = inhibition",Potency
O=[N+]([O-])c1cc(Br)c(O)c(/C=N/Nc2nc3ccccc3s2)c1,,35.5 µM (active)
CC1(C)CC(=O)C(N=Nc2ccc(S(=O)(=O)N3CCCCCC3)cc2)=C(O)C1,-3.64%,
Cc1cc(C)cc(Nc2ncnc3onc(-c4ccc(F)cc4)c23)c1,15.2% [at 57.1 µM],
CCc1ccc(NC(=O)c2cc3c(=O)n(Cc4cccnc4)ccc3nc2C)cc1,-12.7%,
COc1ccc(OCC(=O)Nc2cccc(C(=O)OCc3cc(=O)n4nc(C)sc4n3)c2)cc1,-5.85%,
CCOC(=O)c1ccc(NC(=O)c2c(NCc3cccs3)sc3c2CCCC3)cc1,,28.2 µM (active)
Cc1ccc(Cl)cc1N1CCN(C(=O)C2CCC(CNS(=O)(=O)c3cccs3)CC2)CC1 (configuration not stated),-14.2%,
O=C1CSC2(C(=O)N(Cc3ccccc3)c3ccccc32)N1c1cccc(F)c1 (configuration not stated),-33%,
Cc1ccc(C(=O)Nc2nnc(C3=COCCO3)o2)cc1C,,50.1 µM (active)
COc1ccc(CC(=O)NCCc2sc3nc(-c4ccc(OC)cc4)nn3c2C)cc1,-5%,
Cc1ccc2nc(/C(C#N)=C/c3ccc(-c4ccc(C(=O)OC(C)C)cc4)o3)[nH]c2c1,-14.2%,
CCn1c(C(=O)Nc2cc(Cl)ccc2C)cc2sc(Cl)cc21,-0.183%,
O=C(Nc1nnc(C2=COCCO2)o1)c1ccc([N+](=O)[O-])s1,,79.4 µM (active)
COc1ccc2c(Sc3ccc(C)cc3)c(C(=O)NC(C)c3ccccc3)[nH]c2c1 (configuration not stated),-17.5%,
NC(=O)N/N=C\c1cccs1,23.3%,
O=C(c1ccco1)N1CCN=C1SCc1cccc(Cl)c1,-1.87%,
COc1ccc(CCNC(=O)NS(=O)(=O)c2ccc(C)cc2)cc1OC,-5.09%,
COc1ccc(Cn2c(C(=O)O)c(CNCCc3cccs3)c3ccc(OC)cc32)cc1,-35.3%,
Cc1cc(/C=N/NC(N)=O)c(C)n1C1CCCCC1,,50.1 µM (active)
Cc1ccc(C2C=C(c3ccc(Cl)cc3)Nc3nc(NC(=O)CCC(=O)O)nn32)cc1 (configuration not stated),,79.4 µM (active)
CCCSc1nc2sc3c(c2c(=O)n1-c1cccc(Br)c1)CC(C)(C)OC3,3.93%,
CC1CCCN(c2nc3c(S(=O)(=O)c4ccc(C(C)C)cc4)nnn3c3ccsc23)C1 (configuration not stated),-0.48%,
O=C(O)c1n[nH]nc1-c1ccccc1,,56.2 µM (active)

Compound,"activity change, negative = inhibition",Potency
Cc1cc2n(n1)C(c1cc(C(C)(C)C)c(O)cc1O)Nc1ccccc1-2 (configuration not stated),-14.5%,
CCN1CCN(C2CCCCC2NS(=O)(=O)c2ccc(Cl)cc2)CC1 (configuration not stated),-4.4% [at 57.1 µM],
CCCCN1C(=O)C(C)=C(C)C1OCCc1ccc(OC)c(OC)c1 (configuration not stated),13.3%,
COc1ccc(-c2nn(CC(=O)Nc3ccccc3F)c3c2cnc2ccc(F)cc23)cc1,0.104%,
Cn1c2ccccc2c(=O)c2c(=O)n(Cc3ccco3)c(COc3ccccc3)nc21,,56.2 µM (active)
COc1ccc(C(=O)NCCCN2CCOCC2)cc1Br,-2.68%,
Cc1nn(-c2ccc(N3CCCCC3)nn2)c(C)c1CCC(=O)NCc1ccc(F)cc1,,79.4 µM (active)
COc1ccc(NC(=O)CSc2nc(NS(=O)(=O)c3ccc(C)cc3)cc(=O)[nH]2)cc1,,50.1 µM (active)
Cc1cc(C(=O)COC(=O)CNC(=O)c2ccc(F)cc2)c(C)n1Cc1ccco1,,50.1 µM (active)
COc1ccc(N2CCN(C(=O)CSCc3nc(-c4ccccc4Cl)oc3C)CC2)cc1,4.75%,
COc1cccc(C2/C(=C(/O)c3ccc(F)cc3)C(=O)C(=O)N2CCN(C)C)c1 (configuration not stated),16.7%,
Cc1ccc(C(=O)O)cc1-c1ccc(/C=C2\SC(=O)N(CC(=O)Nc3ccc4c(c3)OCO4)C2=O)o1,,11.2 µM (active)
CCCN(CCC)c1ccc(C(O)c2nnc(-c3ccccc3)o2)cc1 (configuration not stated),,31.6 µM (active)
CN(C)[C@@H]1C(=O)C(C(N)=O)=C(O)[C@@]2(O)C(=O)C3=C(O)c4c(O)ccc(Cl)c4[C@@H](O)[C@H]3C[C@@H]12,,10 µM (active)
CSc1ccccc1NC(=O)CCS(=O)(=O)c1nc(-c2cccs2)cc(C(F)(F)F)n1,1.68%,
Cc1cccc(N=Nc2c(O)[nH]c3ccc(F)cc23)c1,-13.2%,
O=S(=O)(NCC(c1ccco1)N1CCOCC1)c1cc(F)ccc1F (configuration not stated),-3.02%,
CC(=O)c1c(C)[nH]c(=S)c(C#N)c1-c1ccc(F)cc1,,79.4 µM (active)
CCOC(=O)C1=C(c2ccc(OC)cc2)C(=O)c2ccccc2C1=O,,20 µM (active)
C[C@]1(C(=O)NCCc2c[nH]c3ccccc23)C=C[C@@H](Cc2ccccc2)N1C(=O)c1ccccc1,,79.4 µM (active)
CSc1cccc(NC(=O)CN2C(=O)CCc3cc(S(=O)(=O)N4CCCCC4)ccc32)c1,-3.68%,
CC(C)(C)c1ccc(NC(=O)COC(=O)CCc2nc3ccccc3c(=O)[nH]2)cc1,-28.6%,
CCOc1ccc(OCC)c(NC(=O)c2cc(C)nc3c2c(C)nn3-c2cccc(Cl)c2C)c1,4.94% [at 57.1 µM],
